# The full list was thinned out, with the strongest signals kept by preference.
# Legend:
# Experiment in all cases: glycan array binding signal (z-score within array); higher = stronger binding
# Details in all cases: glycan notation: IUPAC condensed, linker removed
# [1] = biological target: Fuc(a1-2)Gal(b1-4)[Fuc(a1-3)]GlcNAc(b1-2)[Fuc(a1-2)Gal(b1-4)[Fuc(a1-3)]GlcNAc(b1-4)]Man(a1-3)[Fuc(a1-2)Gal(b1-4)[Fuc(a1-3)]GlcNAc(b1-2)Man(a1-6)]Man(b1-4)GlcNAc(b1-4)GlcNAc
# Method in brief: (§1)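 Glycan array data came from 3228 arrays in the Consortium for Functional Glycomics database, and only arrays with an available protein sequence were kept. Glycan names were put into IUPAC-condensed notation, and columns mapping to the same glycan were averaged. The binding signal is a within-array Z-score, averaged across arrays of one protein sequence run at different concentrations or buffers and across linkers. A negative Z-score can be read as non-binding.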
# [2] = biological target: Fuc(a1-2)[Gal(a1-3)]Gal(b1-3)GalNAc(b1-3)Gal(a1-4)Gal(b1-4)Glc
# Method in brief: as §1
# [3] = biological target: Fuc(a1-2)[Gal(a1-3)]Gal(b1-3)GlcNAc(b1-2)Man(a1-3)[Fuc(a1-2)[Gal(a1-3)]Gal(b1-3)GlcNAc(b1-2)Man(a1-6)]Man(b1-4)GlcNAc(b1-4)GlcNAc
# Method in brief: as §1
# [4] = biological target: Fuc(a1-2)[Gal(a1-3)]Gal(b1-4)[Fuc(a1-3)]Glc
# Method in brief: as §1
# [5] = biological target: Fuc(a1-2)[GalNAc(a1-3)]Gal(b1-3)GlcNAc(b1-3)GalNAc
# Method in brief: as §1
# [6] = biological target: Fuc(a1-2)[GalNAc(a1-3)]Gal(b1-4)GlcNAc(b1-2)Man(a1-3)[Fuc(a1-2)[GalNAc(a1-3)]Gal(b1-4)GlcNAc(b1-2)Man(a1-6)]Man(b1-4)GlcNAc(b1-4)GlcNAc
# Method in brief: as §1
# Fuc(a1-3)GlcNAc = biological target: Fuc(a1-3)GlcNAc
# Method in brief: as §1
# [7] = biological target: Fuc(a1-3)[Gal(b1-4)]GlcNAc(b1-3)Gal(b1-4)[Fuc(a1-3)]GlcNAc
# Method in brief: as §1
# [8] = biological target: Fuc(a1-3)[Gal(b1-4)]GlcNAc6S
# Method in brief: as §1
# [9] = biological target: Gal(a1-3)Gal(b1-4)GlcNAc(b1-2)Man(a1-3)[Gal(a1-3)Gal(b1-4)GlcNAc(b1-2)Man(a1-6)]Man(b1-4)GlcNAc(b1-4)GlcNAc
# Method in brief: as §1
# [10] = biological target: Gal(a1-3)Gal(b1-4)[Fuc(a1-3)]GlcNAc
# Method in brief: as §1
# [11] = biological target: Gal(a1-3)Gal(b1-4)[Fuc(a1-3)]GlcNAc(b1-2)Man(a1-3)[Gal(a1-3)Gal(b1-4)[Fuc(a1-3)]GlcNAc(b1-2)Man(a1-6)]Man(b1-4)GlcNAc(b1-4)GlcNAc
# Method in brief: as §1
# Gal(a1-4)Gal(b1-4)Glc = biological target: Gal(a1-4)Gal(b1-4)Glc
# Method in brief: as §1
# Gal(b1-3)GlcNAc = biological target: Gal(b1-3)GlcNAc
# Method in brief: as §1
# [12] = biological target: Gal(b1-3)GlcNAc(b1-2)Man(a1-3)[GlcNAc(b1-4)][Gal(b1-3)GlcNAc(b1-2)Man(a1-6)]Man(b1-4)GlcNAc(b1-4)GlcNAc
# Method in brief: as §1
# [13] = biological target: Gal(b1-4)GlcNAc(b1-3)Gal(b1-4)GlcNAc(b1-2)Man(a1-3)[Gal(b1-4)GlcNAc(b1-3)Gal(b1-4)GlcNAc(b1-2)Man(a1-6)]Man(b1-4)GlcNAc(b1-4)GlcNAc
# Method in brief: as §1
# [14] = biological target: Gal(b1-4)GlcNAc(b1-3)Gal(b1-4)GlcNAc(b1-3)Gal(b1-4)GlcNAc(b1-2)Man(a1-3)[Gal(b1-4)GlcNAc(b1-3)Gal(b1-4)GlcNAc(b1-3)Gal(b1-4)GlcNAc(b1-2)Man(a1-6)]Man(b1-4)GlcNAc(b1-4)GlcNAc
# Method in brief: as §1
# [15] = biological target: Gal(b1-4)GlcNAc(b1-3)Gal(b1-4)GlcNAc(b1-3)Gal(b1-4)GlcNAc(b1-3)Gal(b1-4)GlcNAc(b1-3)Gal(b1-4)GlcNAc(b1-2)Man(a1-3)[Gal(b1-4)GlcNAc(b1-3)Gal(b1-4)GlcNAc(b1-3)Gal(b1-4)GlcNAc(b1-3)Gal(b1-4)GlcNAc(b1-3)Gal(b1-4)GlcNAc(b1-2)Man(a1-6)]Man(b1-4)GlcNAc(b1-4)GlcNAc
# Method in brief: as §1
# [16] = biological target: Gal3S(b1-4)[Fuc(a1-3)]Glc6S
# Method in brief: as §1
# [17] = biological target: Gal3S(b1-4)[Fuc(a1-3)]GlcNAc
# Method in brief: as §1
# Gal3S6S(b1-4)GlcNAc = biological target: Gal3S6S(b1-4)GlcNAc
# Method in brief: as §1
# Gal6S(b1-4)GlcNAc6S = biological target: Gal6S(b1-4)GlcNAc6S
# Method in brief: as §1
# GalNAc(b1-6)GalNAc = biological target: GalNAc(b1-6)GalNAc
# Method in brief: as §1
# [18] = biological target: GlcNAc(a1-4)Gal(b1-4)GalNAc
# Method in brief: as §1
# [19] = biological target: GlcNAc(a1-4)Gal(b1-4)GlcNAc
# Method in brief: as §1
# [20] = biological target: GlcNAc(b1-2)Man(a1-3)[GlcNAc(b1-4)][GlcNAc(b1-2)Man(a1-6)]Man(b1-4)GlcNAc(b1-4)[Fuc(a1-6)]GlcNAc
# Method in brief: as §1
# [21] = biological target: GlcNAc(b1-3)Gal(b1-4)GlcNAc(b1-2)Man(a1-3)[GlcNAc(b1-3)Gal(b1-4)GlcNAc(b1-2)Man(a1-6)]Man(b1-4)GlcNAc(b1-4)[Fuc(a1-6)]GlcNAc
# Method in brief: as §1
# [22] = biological target: GlcNAc(b1-3)Gal(b1-4)GlcNAc(b1-3)Gal(b1-4)GlcNAc(b1-3)Gal(b1-4)GlcNAc(b1-2)Man(a1-3)[GlcNAc(b1-3)Gal(b1-4)GlcNAc(b1-3)Gal(b1-4)GlcNAc(b1-3)Gal(b1-4)GlcNAc(b1-2)Man(a1-6)]Man(b1-4)GlcNAc(b1-4)[Fuc(a1-6)]GlcNAc
# Method in brief: as §1
# [23] = biological target: GlcNAc(b1-3)Gal(b1-4)GlcNAc(b1-3)Gal(b1-4)GlcNAc(b1-3)Gal(b1-4)GlcNAc(b1-2)[GlcNAc(b1-3)Gal(b1-4)GlcNAc(b1-3)Gal(b1-4)GlcNAc(b1-3)Gal(b1-4)GlcNAc(b1-6)]Man(a1-6)[GlcNAc(b1-3)Gal(b1-4)GlcNAc(b1-3)Gal(b1-4)GlcNAc(b1-3)Gal(b1-4)GlcNAc(b1-2)Man(a1-3)]Man(b1-4)GlcNAc(b1-4)[Fuc(a1-6)]GlcNAc
# Method in brief: as §1
# [24] = biological target: Neu5Ac(a2-3)Gal(b1-3)GalNAc(b1-4)[Neu5Ac(a2-3)]Gal(b1-4)Glc
# Method in brief: as §1
binder,measurement,setting,value
Clec49 (Caenorhabditis elegans) (protein) MTRLTLLLFGLLGAATAQTCNTGGIYNEQFNRCYQYFTAPAQFSFAEQQCNLLGGHLASVQNGQENALLQSNAANSFKRSNYSDYWIGATDLETSGTWKWTDPSVTFDYSNWQLGEPQSGSDCAIQDKGDGTWSAIGCTSYRPYVCVTPVIMTATCPPITTPIPTTCPTPAPCPIKQCVPSCDQGWTYFSPTDFCYRVYHGEKFNDAEASCVLLGGHLASIHSLTENTFVNNIASCGIKEGKYEHLAWIGMRKVGQDWVWTDGTPSDYFNWAPKQPDNPKKELCVQTAPDLSHDKWYENWNNLECNEVMRAYICKKASIHN,glycan array binding signal (z-score),[1],6.67
same,glycan array binding signal (z-score),[2],0.061
same,glycan array binding signal (z-score),[3],2.31
same,glycan array binding signal (z-score),[4],-0.454
same,glycan array binding signal (z-score),[5],4.18
same,glycan array binding signal (z-score),[6],0.062
same,glycan array binding signal (z-score),Fuc(a1-3)GlcNAc,-0.399
same,glycan array binding signal (z-score),[7],0.226
same,glycan array binding signal (z-score),[8],-0.462
same,glycan array binding signal (z-score),[9],0.541
same,glycan array binding signal (z-score),[10],0.246
same,glycan array binding signal (z-score),[11],2.45
same,glycan array binding signal (z-score),Gal(a1-4)Gal(b1-4)Glc,-0.394
same,glycan array binding signal (z-score),Gal(b1-3)GlcNAc,-0.244
same,glycan array binding signal (z-score),[12],3.15
same,glycan array binding signal (z-score),[13],2.54
same,glycan array binding signal (z-score),[14],2.57
same,glycan array binding signal (z-score),[15],0.133
same,glycan array binding signal (z-score),[16],-0.488
same,glycan array binding signal (z-score),[17],-0.647
same,glycan array binding signal (z-score),Gal3S6S(b1-4)GlcNAc,-0.612
same,glycan array binding signal (z-score),Gal6S(b1-4)GlcNAc6S,0.322
same,glycan array binding signal (z-score),GalNAc(b1-6)GalNAc,-0.155
same,glycan array binding signal (z-score),[18],-0.484
same,glycan array binding signal (z-score),[19],-0.068
same,glycan array binding signal (z-score),[20],0.223
same,glycan array binding signal (z-score),[21],0.489
same,glycan array binding signal (z-score),[22],-0.119
same,glycan array binding signal (z-score),[23],0.571
same,glycan array binding signal (z-score),[24],1.48

# — the supplement of paper PMC8728848
